Compounds without any hit were thinned out: in the full panel of roughly 83,000, 20% have a hit.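 In brief: 96-well plates, 48 h treatment, single concentration, percent growth endpoint.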 Values without a mark were called inactive. Active and inactive are the calls of the source. The calls were made as follows: active = growth percent below 10; inactive = the rest.

Holding throughout (assay): NCI-60 one-dose screen, 48 h (100 = growth as untreated, 0 = no growth, -100 = all killed)
Conditions in all cases: 10 µM unless noted

The test system of assay [1] is SK-MEL-2 melanoma.
Assay [2] relates to EKVX NSCLC.
Assay [3] concerns SN12C renal.
Assay [4] has as its system UO-31 renal.
Assay [5] relates to TK-10 renal.
Assay [6] has as its system ACHN renal.
The test system of assay [7] is CAKI-1 renal.
The test system of assay [8] is A498 renal.
Assay [9] deals with CCRF-CEM leukemia.
Assay [10] has as its system MOLT-4 leukemia.
Assay [11] concerns SR leukemia.
Assay [12] has as its system RPMI-8226 leukemia.
Assay [13] relates to OVCAR-8 ovarian.
Assay [14] deals with OVCAR-5 ovarian.
Assay [15] deals with OVCAR-4 ovarian.
The test system of assay [16] is SK-OV-3 ovarian.
Assay [17] has as its system IGROV1 ovarian.
The test system of assay [18] is OVCAR-3 ovarian.
In assay [19] the test system is HS 578T breast.
Assay [20] relates to NCI/ADR-RES ovarian.

On to `COc1cc(CNC(=O)CCCC/C=C/C(C)C)ccc1OCc1cn(-c2ccc(C(F)(F)F)cc2)nn1`, for which the growth is 95.1% in assay [1]; 88.3% in [2]; 20.5% in [3]; 70.5% in assay [4]; 92.8% in [5]; 90.2% in assay [6]. In addition, the growth was 80.4% in assay [7]; 85.8% in [8]; 68.8% in assay [9]; 80.3% in [10]; 70.4% in assay [11]; 53.4% in assay [12]. In addition, the growth is 41.1% in assay [13]; 96.6% in [14]; 98.6% in assay [15]; 91.3% in [16]; 58.7% in [17]; 107% in assay [18]. The growth in assay [19] is 80.4%; in assay [20] it was 48.2%.

For `COCCn1cc(-c2nc(-c3cc4cccnc4n3C)cs2)c2cc(OC)ccc21`, the growth in assay [1] is 56.3%; in assay [2], 24.8%; in assay [3], 73%; in assay [4], 51%; in assay [5], 19.5%; in [6], 64.2%. The growth in [7] was 74.5%; in [8], 46.6%; in assay [9], 28.8%; in assay [10], 48.5%; in assay [11], 31%; in [12], 41%. The growth in assay [13] was 48.9%; in assay [14] it was 37.5%; in assay [15] it was 8.84% (active); in assay [16], 50%; in assay [17] it was 28.4%; in assay [18], 6.53% (active). For the same compound, the growth in [19] was 56.8%; in assay [20], 45.9%.

Turning to `O=C1NC(=O)C(=Cc2cc(-c3ccc(Cl)cc3)n(-c3ccccc3)n2)C(=O)N1`, the growth in [1] is 106%; in assay [2], 91.6%; in assay [3], 92.5%; in assay [4] it was 86.6%; in assay [5], 88.3%; in assay [6], 95.2%. In addition, the growth in assay [7] was 92.8%; in assay [8] it was 93.5%; in [9], 92.7%; in assay [10] it was 92.4%; in assay [11], 93.7%; in [12], 92.1%. Moreover, the growth in assay [13] was 101%; in [14], 91.5%; in [15] it was 103%; in assay [16], 105%; in assay [17], 93.1%; in assay [18], 111%. For the same compound, the growth in assay [19] was 95.5%; in assay [20], 107%.

For the compound `C=CC(=O)Nc1ccc2ncnc(Nc3cccc(NS(=O)(=O)CCC)c3Cl)c2c1`, the growth in [1] was 51.9%; in assay [2], 51.8%; in assay [3], 22.9%; in assay [4], 19.2%; in assay [5], 11.3%; in [6], 29.3%. Besides, the growth in [7] was 22.6%; in assay [8], -14.3% (active); in assay [9] it was 50.2%; in assay [10], 67.3%; in assay [11], 35.7%; in [12], 55.4%. In addition, the growth is 48.2% in [13]; 36.2% in [14]; 66.8% in assay [15]; 19.6% in assay [16]; 18.5% in assay [17]; 12.7% in assay [18]. The growth is 20.6% in assay [19] and 83.4% in assay [20].

In the case of `O=C(O)/C=C\C(=O)Nc1ccc2c(c1)Cc1cc(F)ccc1-2`, the growth in [1] was 98%; in assay [2] it was 90.3%; in assay [3], 100%; in assay [4] it was 81%; in assay [5] it was 114%; in [6], 94.2%. Besides, the growth is 81.3% in [7]; 109% in assay [8]; 110% in [9]; 109% in [10]; 106% in assay [11]; 97.6% in assay [12]. Also, the growth was 105% in assay [13]; 107% in [14]; 100% in assay [15]; 94.2% in [16]; 95.5% in assay [17]; 106% in assay [18]. Besides, the growth in assay [19] is 126%; in [20], 102%.

In the case of `N/C(=N\c1nc2ccccc2s1)NC(=O)Nc1ccccc1`, the growth in assay [1] was 30.2%; in assay [2], 54%; in assay [3], 29%; in [4] it was 46.3%; in [5] it was 75.3%; in [6], 55.7%. For the same compound, the growth in assay [7] is 44.3%; in assay [8] it was 42.7%; in [9], 12.5%; in assay [10] it was 27.8%; in assay [11] it was 15.7%; in assay [12], 7.59% (active). The growth in assay [13] is 41%; in assay [14] it was 51.7%; in assay [15], 73.8%; in assay [16] it was 51%; in [17], 58.8%; in assay [18] it was 28.4%. Moreover, the growth in [19] is 27.8%; in [20], 17.6%.

As for `CCN(CC)CCCC(Nc1c2ccc(Cl)cc2nc2ccc(OC)cc12)c1ccncc1` (stereo not given), the growth in assay [1] was 108%; in assay [2], 87%; in assay [3] it was 63.5%; in [4], 54.3%; in assay [5], 81.8%; in assay [6] it was 57%. The growth in [7] is 90.2%; in assay [8], 81.8%; in assay [9], 59.8%; in assay [10], 18.3%; in assay [11], -6.47% (active); in [12] it was 74.3%. For the same compound, the growth is 58.4% in [13]; 96.6% in [14]; 68.5% in assay [15]; 97.6% in assay [16]; 75.7% in assay [17]; 95.6% in assay [18]. For the same compound, the values for the growth in assay [19] and in [20] were 97.5% and 81.4%, respectively.

The record behind these values is PubChem BioAssay (NCI).
